# From PubChem BioAssay
# Beta apoptosis = inhibitors of cytokine-induced beta cell apoptosis, primary screen, luminescence; INS-1E cytokine-induced death, ATP luminescence, 48 h; percent of positive-control rescue, neutral wells zero; protection from apoptosis, % (test concentration not listed); 0.8% of 300,000 active; AID 435005, 2010;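 active means Every replicate reaches about 75%, or at least half do and their mean reaches it too, limit read from the data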;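 further: 0% = cytokine-treated negative control wells and 100% = positive control rescue; higher means more ATP so stronger rescue from cytokine killing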
# 697 NFkB inh = inhibitors of PMA/ionomycin-induced NF-kB reporter, 697 cells, primary screen, B-cell NF-kB inhibitor project, cell-based, luminescence, uHTS. 697 B-cell NF-kB luciferase reporter, 16 h. 0.33% of 330,000 active. inhibition, % at 4 µM. AID 435022, 2010; in the data active means inhibition above about 35%
# Jurkat NFkB inh = inhibitors of induced NF-kB luciferase reporter, primary screen, TCR NF-kB activation inhibitor project, cell-based, luminescence, uHTS; inhibition, % at 4 µM; Jurkat, PMA/ionomycin-induced NF-kB luciferase reporter; AID 435003, 2010; 0.53% of 330,000 active; in the data active means inhibition above about 50%
# NTR1 agonist = agonists of human NTR1, primary screen, imaging, U2OS cells, beta-arrestin-GFP, high content | Neurotensin receptor type 1 (Homo sapiens), P30989 | NTR1-U2OS beta-arrestin-GFP spot imaging, agonist mode | activation, % at 20 µM | 0.17% of 330,000 active | AID 493036, 2011;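 active means activation at or above 40% of the spot to cytoplasm intensity ratio, with at least 20 cells analyzed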;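 further: 0% = DMSO without peptide and 100% = 100 nM NTR1 peptide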
# Mdm2 MdmX PPI = inhibitors of human Mdm2-MdmX association, primary screen, cell-based, luminescence, split luciferase, SaOS-2, uHTS. inhibition, % at 8 µM. SaOS-2 split-luciferase Mdm2/MdmX complementation. 3% of 330,000 active. Protein Mdm4 (Homo sapiens) + E3 ubiquitin-protein ligase Mdm2 (Homo sapiens), …;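 active means inhibition of at least 50% at 8 µM in the primary screen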
# Target sequence (O15151 whole entry, looked up): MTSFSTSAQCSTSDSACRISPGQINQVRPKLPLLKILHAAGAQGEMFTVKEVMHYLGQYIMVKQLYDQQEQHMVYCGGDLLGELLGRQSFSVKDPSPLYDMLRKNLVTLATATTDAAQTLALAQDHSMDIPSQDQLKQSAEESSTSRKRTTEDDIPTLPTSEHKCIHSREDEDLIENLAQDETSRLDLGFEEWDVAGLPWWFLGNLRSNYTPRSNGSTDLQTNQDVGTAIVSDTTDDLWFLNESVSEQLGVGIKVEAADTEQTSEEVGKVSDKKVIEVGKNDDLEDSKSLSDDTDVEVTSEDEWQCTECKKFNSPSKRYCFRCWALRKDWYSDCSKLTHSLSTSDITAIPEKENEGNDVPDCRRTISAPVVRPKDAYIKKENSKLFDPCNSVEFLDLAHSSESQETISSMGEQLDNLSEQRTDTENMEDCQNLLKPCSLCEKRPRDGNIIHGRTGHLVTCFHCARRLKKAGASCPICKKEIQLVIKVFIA
# Target sequence (Q00987 whole entry, looked up): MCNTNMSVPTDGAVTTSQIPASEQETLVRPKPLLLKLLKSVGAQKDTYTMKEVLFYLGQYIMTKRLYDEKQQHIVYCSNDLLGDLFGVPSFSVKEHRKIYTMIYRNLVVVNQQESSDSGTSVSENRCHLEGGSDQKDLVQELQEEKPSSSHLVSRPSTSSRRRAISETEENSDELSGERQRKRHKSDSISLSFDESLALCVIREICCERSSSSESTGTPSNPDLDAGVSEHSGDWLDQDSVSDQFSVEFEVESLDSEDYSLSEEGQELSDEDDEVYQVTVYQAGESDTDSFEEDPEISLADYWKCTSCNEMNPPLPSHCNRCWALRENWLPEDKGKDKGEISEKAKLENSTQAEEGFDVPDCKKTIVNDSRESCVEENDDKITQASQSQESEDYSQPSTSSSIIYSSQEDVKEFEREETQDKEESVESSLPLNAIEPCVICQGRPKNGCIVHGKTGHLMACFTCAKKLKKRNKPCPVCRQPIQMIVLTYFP
# Bfl-1 A1 inh = caspase 3/7 activation in MEF A1-2A-BIM cells, primary screen, A1 inhibitor project, cell-based, luminescence, HTS | Caspase-Glo 3/7 luminescence, 3 h; percent of clofoctol response, vehicle zero | AID 2462, 2010 | 0.066% of 330,000 active | caspase activation, % (concentration not given with the values);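 active means over half of replicate activation scores above 10%, or exactly half above 10 with the replicate mean above 10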
# Jurkat NFkB conf = PMA/ionomycin-induced NF-kB reporter inhibitors, Jurkat retest, confirmation, T-cell NF-kB inhibitor project, cell-based, luminescence, single concentration; shares compounds with Jurkat NFkB inh; Jurkat NF-kB luciferase, 16 h; inhibition, % at 4 µM; 27% of 2,700 active;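 active means inhibition reaching about 45% at 4 µM in either replicate, limit read from the data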;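 further: plate controls were PMA/ionomycin stimulated DMSO wells for no effect and unstimulated DMSO wells for full effect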
# 697 NFkB conf = PMA/ionomycin-induced NF-kB reporter inhibitors, 697 retest, confirmation, B-cell NF-kB inhibitor project, cell-based, luminescence, single concentration. inhibition, % at 4 µM. AID 449746, 2010. shares compounds with 697 NFkB inh. 697 B-cell NF-kB luciferase, 16 h. 35% of 2,000 active; in the data active means inhibition mostly above about 28%, no sharp cut-off; inactive means mostly below about 22%
# * hit, by the source's call; i = inactive; ? = inconclusive; . = no result given. Hits are enriched below; roughly 3.8% of the tested compounds scored in any of these assays.
SMILES,Beta apoptosis,697 NFkB inh,Jurkat NFkB inh,NTR1 agonist,Mdm2 MdmX PPI,Bfl-1 A1 inh,Jurkat NFkB conf,697 NFkB conf
CC(=O)Nc1ccc(-c2nc3cc(Cl)ccc3o2)cc1,5.1,-239.2,-152.1,0.9,-198.7,-4.0,-99.4,.
COc1cc2ccccc2cc1C(=O)Nc1ccc(C)cn1,5.6,-159.8,-159.1,0.3,-133.1,0.8,-112.5,.
c1ccc2oc(-c3csc(N4CCOCC4)n3)cc2c1,0.2,-216.4,-221.5,0.7,-121.1,-0.1,-23.1,.
Cc1ccc(-c2cc(C(=O)Nc3cc(C)ccc3O)no2)cc1,-1.9,.,.,.,.,-1.9,.,.
CCN(CC(=O)NCc1ccccc1Cl)CC(=O)Nc1c(F)cccc1F,1.1,7.8,-7.0,-0.6,13.3,-0.3,.,.
COC(=O)c1cn(C(=O)c2cc(Cl)ccc2Cl)c2ccccc12,-0.2,1.8,6.2,2.6,-15.6,-0.4,.,.
O=C(CCc1ccc(S(=O)(=O)N2CCOCC2)cc1)OCC(=O)c1ccccc1F,-4.5,-34.3,-15.3,1.5,-37.0,0.0,.,.
C[C@]12CCC(=O)CC1=CCC1C3CC=C(C#N)[C@@]3(C)CC[C@@]12O (stereo not given in full),-8.1,-14.9,0.5,-0.3,16.4,-0.2,.,.
COc1ccc(-c2nn(CCC#N)cc2C(=O)Nc2ccccn2)cc1OC,1.0,9.9,5.3,0.5,-13.8,0.0,.,.
CCOc1ccc(N=C(NN)c2ccc3ccccc3n2)cc1,9.9,-251.8,13.3,1.0,-7.9,-0.4,.,-42.7
c1ccc2c(c1)CCN(c1ncnc3c1[nH]c1ccccc13)C2,7.3,42.5*,50.5*,28.2,37.9,0.8,59.0*,23.6
C[C@@H]1COC(=O)[C@@H](NC(=O)OCC2c3ccccc3-c3ccccc32)C/C=C\C[C@@H](CC(=O)N(CCO)Cc2ccccc2)C(=O)N1,69.8,5.3,18.7,1.2,0.8,0.4,.,.
Oc1cc2c(cc1CN1CCc3ccccc3C1)OCO2,-8.8,21.6,16.6,0.2,-11.4,-0.6,.,.
O=C(COC(=O)c1cncc(Br)c1)NCC12CC3CC(CC(C3)C1)C2,.,0.6,5.6,-0.1,22.3,.,.,.
CCC(C)c1ccc(NC(=O)c2cccs2)cc1 (stereo not given),14.7,-381.5,-186.9,4.8,-276.9,-5.2,-137.3,-294.1
Cn1c(=O)c2c(nc(NCCCN3CCOCC3)n2Cc2ccc(Cl)cc2)n(C)c1=O,-1.9,11.1,-10.0,1.2,20.7,-0.2,.,.
O=C(C[C@@H]1C/C=C\CC[C@H](Cc2ccc(F)cc2)C(=O)OC[C@@H](Cc2ccccc2)NC1=O)NCCO,-10.4,-4.0,-6.2,2.4,-8.8,0.2,.,.
NC(CCCCc1ccccc1)c1cccc2ccccc12 (stereo not given),-1.1,-1.0,6.9,35.1,43.0,0.5,.,.
COc1cc(NC(C)CCCN)c2ncccc2c1 (stereo not given),121.4*,44.4*,64.9*,-1.7,33.9,-1.9,35.6,37.8*
Cc1ccc(NC(=O)COc2ccc(N(C)C(=O)C(C)(C)C)cc2)cc1S(=O)(=O)N1CCCCC1,114.6*,51.0*,53.8*,-0.3,43.5,-2.0,78.0*,76.6*
COc1ccc(C(=O)NCCC2=CCCCC2)cc1OC1CCN(C(C)C)CC1,7.0,-6.0,-37.4,-0.5,-50.2,-0.9,.,.
CCC1C(=O)NCCN1C(=O)c1cccc(OC2CCN(S(=O)(=O)N(C)C)CC2)c1 (stereo not given),-6.8,-16.5,-22.7,1.4,-31.0,-1.6,.,.
Cc1cc(C)c(OCC(O)CN2CCN(C(=O)c3ccccc3)CC2)c(C)c1 (stereo not given),-1.5,15.0,9.8,-0.2,17.6,1.0,.,.
Cc1ccc(S(=O)(=O)CCC(=O)OC2CC(C)OC2=O)cc1 (stereo not given),-4.3,16.6,-213.7,-1.7,4.2,0.7,12.7,.
Cc1ccc(CNc2ccc3c(c2)ncn3C(C)(C)C)cc1,-2.2,-160.5,-161.4,2.6,-203.7,0.6,-21.8,.
SMILES,Beta apoptosis,697 NFkB inh,Jurkat NFkB inh,NTR1 agonist,Mdm2 MdmX PPI,Bfl-1 A1 inh,Jurkat NFkB conf,697 NFkB conf
COc1ccc(-c2cc3nc4n(c(=O)c3s2)CCCCC4)cc1,-1.1,-267.4,-172.7,0.8,-78.7,-3.2,-120.2,-322.1
c1cc2c3c(cccc3c1)NC1(CCCCCC1)N2,.,3.6,6.5,0.1,24.4,?,.,.
Cc1ccc(CNc2ccc3c(c2)nc(C)n3C)cc1,0.5,-200.9,-156.0,0.2,-68.5,-3.5,-59.2,.
CCCCC[n+]1cccc2c3ccccc3ccc21,110.2*,60.1*,52.2*,-0.9,49.5,0.2,46.4,42.4*
COCCn1c(=O)[nH]c2cc(C(=O)Nc3cccc(C(C)=O)c3)ccc2c1=O,0.9,20.6,5.0,0.4,-8.9,1.9,.,.
N#Cc1ccc(COC(=O)CC(NC(N)=O)c2ccc(Cl)cc2)cc1 (stereo not given),.,1.5,-3.5,-0.4,12.9,0.6,.,.
O=C(NCC1CCCO1)c1sc2ccccc2c1Cl (stereo not given),-4.0,-73.8,-78.3,2.2,-101.5,-5.8,.,.
COc1ccc(N=C2C(=Nc3ccc(OC)cc3)N(c3ccccc3)C(=S)N2C(=O)c2ccc(Cl)cc2)cc1,7.1,-0.9,-25.7,2.4,-21.3,-0.1,.,.
CC(C)(C)c1ccc(/C=C/C(=O)NC2=NCCS2)cc1,.,-204.2,-161.1,3.1,-138.7,-4.1,-79.8,.
NC(=O)c1ccsc1NC(=O)COC(=O)c1ccc([N+](=O)[O-])o1,1.0,6.6,0.4,7.3,-6.7,0.7,.,.
COc1ccc(/C=C2\SC(=O)N(CCCC(=O)Nc3cc(Cl)ccc3C(=O)O)C2=O)cc1,-2.9,91.8*,72.5*,0.2,49.7,0.1,83.0*,89.8*
C=CCNC(=O)c1ccc(-c2nc(-c3ccccc3)cs2)cc1,-14.0,-278.5,-53.7,2.0,-76.6,1.3,.,-145.3
COc1ccc(NC2CCCN(C(=O)C3=NN(C)C(=O)CC3)C2)cc1OC (stereo not given),-3.0,3.7,3.9,-1.0,9.0,0.1,.,.
Cc1ccc(S(=O)(=O)CCC(=O)Nc2nnc(-c3ccc(F)cc3)o2)cc1,-13.9,16.1,10.5,0.6,16.2,-0.7,.,.
O=C(/C=C/c1cnc2ccccc2n1)NC12CC3CC(CC(C3)C1)C2,4.3,-152.9,-155.9,2.6,24.8,-0.6,1.8,.
O=C(Nc1ccc(S(=O)(=O)Nc2ccc(F)cc2)cc1)c1ccc(CN2CCOCC2)cc1,11.5,47.2*,63.4*,3.2,32.4,-0.4,62.7*,19.5
